# Screens: PubChem, The Scripps Research Institute Molecular Screening Center
# CHO-K1 Ca ag = counter-screen for M1 agonists: effect in parental CHO-K1 cells; 360,000 compounds, 0.48% hits; Fluo-8 calcium fluorescence; scaled to maximal ATP response, vehicle zero; AID 602248, 2012; activation, % at 3 µM; in the data active = activation above about 15%;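 also: untransfected CHO-K1 host cells lacking M1 receptor as counterscreen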
# M1 ag = human M1 muscarinic receptor agonists, primary screen, Fluo-8 calcium fluorescence, CHO-K1 cells, HTS; Muscarinic acetylcholine receptor M1 (Homo sapiens), P11229; CHO-K1 hM1, agonist mode; 0% DMSO, 100% acetylcholine EC100; activation, % at 3 µM; 360,000 compounds, 0.33% hits;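 active = activation above the run's mean compound activation plus 3 SD, cut at about 16% in these data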;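 also: peak over basal fluorescence ratio within a 140 s kinetic read after compound addition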
# Target sequence (P11229 whole entry, looked up): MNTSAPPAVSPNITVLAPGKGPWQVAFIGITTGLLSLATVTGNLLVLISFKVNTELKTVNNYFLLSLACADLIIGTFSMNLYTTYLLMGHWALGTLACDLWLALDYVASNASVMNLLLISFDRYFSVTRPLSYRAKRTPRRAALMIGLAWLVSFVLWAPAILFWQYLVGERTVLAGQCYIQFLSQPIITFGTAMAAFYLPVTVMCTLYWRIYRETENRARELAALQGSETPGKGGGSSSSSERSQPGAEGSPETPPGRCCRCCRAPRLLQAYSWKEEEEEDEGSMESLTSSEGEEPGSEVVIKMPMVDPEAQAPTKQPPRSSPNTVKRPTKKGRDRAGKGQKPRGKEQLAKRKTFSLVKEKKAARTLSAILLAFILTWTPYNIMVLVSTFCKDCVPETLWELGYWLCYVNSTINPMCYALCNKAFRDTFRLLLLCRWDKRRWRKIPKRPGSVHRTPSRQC
# CHO-K1 Ca antag = M1 antagonist counterscreen hit in parental CHO-K1 cells; ATP-induced calcium, Fluo-8 fluorescence; inhibition, % at 3 µM; 360,000 compounds, 0.6% hits; AID 602250;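 active = inhibition above a per-plate cutoff, the plate's mean sample inhibition plus 3 SD, cut at about 24% in these data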;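 also: 0% = DMSO plus EC80 ATP and 100% = DMSO alone without ATP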
# M1 PAM parental = nonselective calcium activators in parental CHO-K1 cells, primary screen, counter-screen for M1 PAM project, cell-based, Fluo-8 calcium fluorescence, full deck, 1536-well. activation, % at 3 µM. 360,000 compounds, 0.02% hits. ATP EC20; 0% at ATP EC20, 100% at ATP max;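 active = activation above the run cutoff, the mean activation of all test compounds plus 3 SD, cut at about 40% in these data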;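 also: peak over basal fluorescence ratio in a 140 s read after ATP addition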
# CHRM1 antagonist = human M1 muscarinic receptor antagonists, primary screen, CHO-K1 cells, Fluo-8 calcium fluorescence, 1536-well | Muscarinic acetylcholine receptor M1 (Homo sapiens), P11229 | CHO-K1 hM1, ACh EC80 antagonist | inhibition, % at 3 µM | 360,000 compounds, 1.3% hits | AID 588852, 2011;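 active = percent inhibition above its own plate's cutoff, namely the mean of that plate's compound wells plus 3 SD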;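 also: peak over basal fluorescence ratio during 140 s after agonist addition; 0% = ACh EC80 plus DMSO and 100% = DMSO alone without agonist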
# M1 PAM = human M1 muscarinic receptor positive allosteric modulators, primary screen, CHO-K1 cells, Fluo-8 calcium fluorescence, 1536-well; Muscarinic acetylcholine receptor M1 (Homo sapiens), P11229; 360,000 compounds, 0.088% hits; AID 588819, 2011; CHO-K1 hM1, ACh EC20; 0% = ACh EC20, 100% = maximal ACh; activation, % at 3 µM; in the data active = activation above about 19%, passing the limit was not always enough
# The depositor's hits bear a star. Only some compounds are listed: those with a hit (about 2.3% of all), similar ones and a draw of the others.
SMILES,CHO-K1 Ca ag,M1 ag,CHO-K1 Ca antag,M1 PAM parental,CHRM1 antagonist,M1 PAM
COc1ccc(NC(=O)COc2cccnc2[N+](=O)[O-])cc1OC,2,-6,-29,18,-7,7
COc1ccc(S(=O)(=O)N2CCN=C2SCc2cccc(C)c2)cc1,0,-3,1,-4,-8,6
C/C=C/COC(=O)C1=C(C)NC(=O)NC1c1ccc2c(c1)OCO2 (configuration not stated),1,-4,25*,-6,4,1
Fc1ccccc1CN1CCCCCCC1,0,-12,-16,2,5,-5
CCCCN(CC)CCCNC(=O)C1CCN(c2ncnc3c2sc2cccc(F)c23)CC1,0,-5,-1,-8,42*,-18
CC1CCC(C(C)C)C(OC(=O)CSc2nnc(N)s2)C1 (configuration not stated),0,-3,-3,10,-9,2
O=C(Nc1ccc(-c2nc3cccnc3s2)cc1)c1ccc(Cl)nc1,21*,1,4,7,-14,7
CCCCCC(=O)N1CC2(CC)CN(C(=O)CCCCC)CC(CC)(C1)C2=O,1,-5,-9,15,-23,7
Fc1ccc(C(CCNCc2ccccn2)c2ccc(Cl)cc2)cc1 (configuration not stated),6,-4,-2,7,-2,2
Cc1ccc(S(=O)(=O)n2cnc3cc([N+](=O)[O-])ccc32)c(C)c1C,0,-1,25*,-9,13,-8
CCC1CCCCN1CCCNC(=O)CSc1nc2nc(C)c(Cc3ccc(C)cc3)c(C)n2n1 (configuration not stated),1,-13,-3,-22,69*,-36
Cc1ccc(C(=O)NNC(=O)c2n[nH]c(=O)c3ccccc23)cc1C,0,-4,1,-15,4,3
O=C(/C=C/c1cccs1)Nc1cccc(NC(=O)/C=C/c2cccs2)n1,6,-3,14,6,47*,-22
C=CCn1c(=S)[nH]c2cc(C(=O)Nc3ccc(F)cc3)ccc2c1=O,8,4,-4,6,23*,-21
Cc1ccc(OCC(=O)c2cc(C)n(Cc3cccs3)c2C)c([N+](=O)[O-])n1,7,-2,28*,-11,20,-11
COc1ccc(-c2cn(-c3ccccc3)c3[n+]2CCS3)cc1,0,-10,0,10,40*,-25
CCCOc1ccc(CNC(=O)CCC(=O)n2ncc3cc(C)ccc32)cc1,0,-10,-6,2,-4,1
Cc1nc2nc(SCC(=O)NCCCN3CCCC3)nn2c(C)c1Cc1ccccc1Cl,0,-12,-10,8,81*,-37
Cc1cccc(CCN(C(=O)c2csnn2)C(C(=O)NC2CCCC2)c2ccco2)c1 (configuration not stated),-1,-6,-7,11,-8,4
CN(CC(=O)Nc1cccc(S(=O)(=O)NC2=NCCC2)c1)Cc1ccccc1Cl,0,-2,-8,-2,-6,7
C=CCN(C(=O)CN1CCCCC1)c1nc(-c2ccccc2)cs1,0,-11,-11,14,25*,-23
COc1ccnc(Oc2ccc(C)cc2C)c1C#N,0,-4,-4,-4,-3,-1
CSc1ccccc1C(=O)N(CC1CCCO1)c1c(N)n(Cc2ccccc2)c(=O)[nH]c1=O (configuration not stated),1,-3,-2,-3,-11,11
COc1ccc(S(=O)(=O)N2CCOCC2)cc1NC(=O)c1ccc(Cl)cc1,0,-2,12,-20,29*,-10
